Compound activity deposited in PubChem by several laboratories.
TIM10 inh – growth inhibitors of isogenic TIM10 control yeast, primary screen, counter-screen for tim10-1 yeast inhibitor project, luminescence, uHTS | S. cerevisiae TIM10 strain growth, BacTiter-Glo luminescence, 24 h | inhibition, % at 10 µM | hit rate 1.4% among 330,000;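 active means inhibition of 40% or more at the single tested concentration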;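 further: wild-type TIM10 isogenic control strain grown at permissive 25 °C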
tim23-1 inh – growth inhibitors of tim23-1 mutant yeast, primary screen, luminescence, uHTS; S. cerevisiae tim23-1 growth, BacTiter-Glo luminescence, 24 h; inhibition, % at 20 µM; hit rate 1.3% among 330,000; AID 463212, 2010;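 active means growth inhibition of the mutant yeast at or above 50%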;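 further: temperature-sensitive mutant grown at 25 °C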
NLRP3 yeast inh – NALP3 inflammasome inhibitors in reconstituted yeast, primary screen, luminescence, uHTS; Yeast reconstituted NLRP3/ASC/caspase-1, beta-gal luminescence, 24 h; inhibition, % at 10 µM; hit rate 0.39% among 330,000;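 active means inhibition of 50% or more; inactive means inhibition below 50%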
tim10-1 inh – growth inhibitors of tim10-1 mutant yeast, primary screen, luminescence, uHTS; hit rate 2.2% among 330,000; S. cerevisiae tim10-1 ts strain growth, BacTiter-Glo, 24 h; inhibition, % at 20 µM;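 active means inhibition of at least 40%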;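 further: mutant grown at 25 °C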
V-ATPase pHluor – regulators of yeast V-ATPase proton pumping, primary screen, pHLuorin cytosolic pH fluorescence; hit rate 0.37% among 350,000; response, % at 10 µM; S. cerevisiae; in the data active means response mostly above about 7.3%, no sharp cut-off; inactive means mostly below about 5.4%; further: actives read high
NALP1 yeast inh – NALP1 inflammasome inhibitors in reconstituted yeast, colorimetric, S. cerevisiae, triplicate retest; inhibition, % at 10 µM; S. cerevisiae NALP1/ASC/caspase-1 growth, X-gal OD620, 72 h; hit rate 0.61% among 280,000; in the data active means inhibition mostly above about 24%, no sharp cut-off; inactive means mostly below about 32%
tim10-1 confirm – growth inhibitors of tim10-1 mutant yeast, confirmation, single concentration, luminescence, S. cerevisiae; shares compounds with tim10-1 inh; S. cerevisiae tim10-1 ts strain growth, BacTiter-Glo, 24 h; inhibition, % at 20 µM; hit rate 56% among 7,400; AID 463213, 2010;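 active means inhibition of yeast growth at or above a set limit in either of two repeat tests at 20 µM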;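 further: tim10-1 mutant grown at permissive 25 °C to find synthetic lethal compounds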
Hits are given with their value; 0 = inactive; - = not tested or not shown. A selection: hits, their analogues and other compounds. The true share with any hit is near 4.2%.

SMILES	TIM10 inh	tim23-1 inh	NLRP3 yeast inh	tim10-1 inh	V-ATPase pHluor	NALP1 yeast inh	tim10-1 confirm
C=C(C)c1cccc(C(C)(C)NC(=O)Nc2ccc(C(C)=O)cc2)c1	0	0	0	43	0	0	0
CC1CCN(CCNC(=S)Nc2ccc(Cl)cc2)CC1	0	0	0	0	0	0	-
O=C(Nc1ccon1)Nc1ccc(Cl)cc1Cl	0	0	0	0	0	0	-
Cc1ccccc1C(=O)Nc1cccc(C(=O)N/N=C/c2cc(Cl)cc([N+](=O)[O-])c2O)c1	0	0	0	41	0	0	0
COC(=O)c1cc(N/C(N)=N/c2nc(C)cc(C)n2)cc(C(=O)OC)c1	-	-	-	-	0	-	-
Cc1nnc(-c2ccccc2)nc1N1CCOCC1	0	0	0	0	0	0	-
O=C(NCCc1ccc(Cl)cc1)c1ccc(S(=O)(=O)N2CCCC2)cc1	0	0	0	47.8	0	-	44.9
Cc1nc(SCC(=O)NC2CCS(=O)(=O)C2)c2c(C)c(C)sc2n1 (centres undefined)	0	0	0	0	0	-	-
O=C(NNC(=S)NC1CCCCC1)c1sc2ccccc2c1Cl	0	0	0	50	0	0	0
COCOc1cc(O)c(C(=O)/C=C/c2ccccc2)c(OCOC)c1	0	0	0	50	0	-	41
O=C(OCN1C(=O)c2ccccc2C1=O)C1CCCCC1	0	0	0	0	0	0	-
CCCCOC(=O)n1c(SCC(=O)N(C)C)nc2ccccc21	0	0	0	40.6	0	0	0
O=C(Oc1ccc2c(c1)O/C(=C\c1ccncc1)C2=O)c1ccccc1	0	0	0	41.8	0	0	0
OCCn1c(-c2ccc3c(c2)OCO3)csc1=Nc1ccccc1	0	0	0	48	0	-	33
CCc1ccc(C(=O)NNc2ccccc2F)cc1	0	0	0	0	0	0	-
CSc1ccc2nnc(-c3cccc(F)c3)n2n1	0	0	0	48.5	0	0	41.4
Cc1cccc(N=Nc2cn[nH]c2-c2ccco2)c1	0	0	0	0	0	0	-
CCOc1cc(N2CCOCC2)c(OCC)cc1NC(=O)c1ccc2ccccc2n1	0	0	0	45	0	0	0
Cc1ccc2c(CC(=O)O)coc2c1C	0	0	0	41	0	0	0
COc1cc(/C=C/C(=O)c2cccc([N+](=O)[O-])c2)cc(OC)c1OC	0	0	0	53.5	0	0	41.2
NNC(=O)c1ccc(COc2ccc3ccccc3c2)o1	0	0	0	41.9	0	0	0
Cn1cccc1Cc1nnc(SCC(=O)Nc2ccc(F)cc2)n1CCc1ccccc1	0	0	0	42	0	0	0
Cn1c(=O)cc(Cl)[nH]c1=O	0	0	0	0	0	0	-
O=C(CCCCCN1C(=O)[C@@H]2Cc3ccccc3CN2C1=O)Nc1cccc(F)c1	0	0	0	45	0	0	0
CCN(C(=O)COC(=O)/C(=C/c1ccccc1)NC(C)=O)c1c(N)n(Cc2ccccc2)c(=O)[nH]c1=O	-	-	-	-	0	-	-
SMILES	TIM10 inh	tim23-1 inh	NLRP3 yeast inh	tim10-1 inh	V-ATPase pHluor	NALP1 yeast inh	tim10-1 confirm
Cc1ccc2c(CC(=O)O)coc2c1	0	0	0	0	0	0	-
FC(F)(F)c1nnc2c(Sc3ccccn3)nc3ccccc3n12	0	0	0	55	0	0	35
Cc1ccc2c(c1)NC(=O)[C@@]1(C)[C@@H](c3ccccc3)[C@H]3COc4ccccc4[C@@H]3N1C2=O	0	0	0	0	0	-	-
COC(=O)c1cn(-c2ccc(Cl)cc2)c(=O)c2ccccc12	0	0	0	44	0	0	0
CC(C)NC(=O)c1cc2cc([N+](=O)[O-])ccc2s1	0	0	0	0	0	0	-
CCN(CC)CCn1c2c(c(SCC(=O)Nc3nccs3)nc1=O)CCCC2	0	0	0	0	0	-	-
Cc1ccc2nc(NC(=O)C3CCCN(S(=O)(=O)c4cccc5nsnc45)C3)sc2c1 (centres undefined)	0	0	0	41.2	0	0	0
CCCc1nn(C)c(C(=O)Nc2ccc(CC)cc2)c1Cl	0	0	0	43	0	0	0
CCCCCc1ccc(-c2cn(Cc3cccc(OC)c3)nn2)cc1	0	0	0	0	0	0	-
CCN(CC)CCNC(=O)c1cn(CCOC)c(=O)c2c1c1ccccc1n2C	0	0	0	0	0	0	-
CCc1ccc(/C=c2\s/c(=C\C(=O)C(C)(C)C)[nH]c2=O)cc1	0	0	0	52.9	0	0	43.5
O=C1c2cccc3cccc(c23)C(=O)N1CCN1CCN(CC(O)COc2ccc3ccccc3c2)CC1 (centres undefined)	0	0	0	71	0	0	62
CC(C)(C)C(=O)CSc1ncnc2c1cnn2Cc1ccccc1	0	0	0	0	0	0	-
COc1ccccc1C1=Nn2c(nnc2C2CCCCC2)SC1	0	0	0	44	0	0	0
CN(C)S(=O)(=O)N1CCN(c2ccc([N+](=O)[O-])c(N3CCCCC3)c2)CC1	0	0	0	0	0	0	-
O=C(O)c1ccc(-c2ccccn2)s1	0	0	0	0	0	0	-
COc1ccccc1C(=O)NC(=O)Nc1c(C)cc(C)cc1C	0	0	0	42	0	0	40
CN(C(=O)c1cccc(NC(=O)Cc2ccc(NC(=O)C3CCN(C(=O)C4CCCCC4)CC3)cc2)c1)C1CC1	-	-	-	-	0	-	-
O=C(C1CCN(S(=O)(=O)c2cccc3nsnc23)CC1)N1CC=C(c2ccccc2)CC1	0	0	0	43	0	0	0
CCOC(=O)c1ccc(NC(=O)Cn2ncc(Cl)c(Cl)c2=O)cc1	0	0	0	40	0	0	0
Cc1ccnc(NC(=O)CCC(=O)N(CC(=O)NC(C)(C)C)c2ccc3c(c2)OCO3)c1	0	0	0	0	0	0	-
COc1ccc(NC(=O)CN2CCN(S(=O)(=O)N3CCCCCC3)CC2)cc1	0	0	0	0	0	0	-
COC(=O)C(CC(=O)c1ccc(Br)cc1)n1ccnc1 (centres undefined)	0	0	0	72	-	0	44
Cn1nnc(NC(=S)NC(=O)Cc2ccccc2)n1	0	0	0	0	0	0	-
COc1ccc(NS(=O)(=O)c2cccc(C(=O)NCC(c3cccs3)N3CCOCC3)c2)cc1 (centres undefined)	0	0	0	0	0	-	-
Cc1cc(C)cc(N2C(=O)CC(Sc3nnnn3-c3ccccc3)C2=O)c1 (centres undefined)	0	0	0	51	0	43	51
CC(C)c1ccc(NC2=CC(=O)CC(C)(C)C2)cc1	0	0	0	41	0	0	0
